Data taken from PubChem BioAssay (NCATS).
Values joined by “and” are separate entries in the source; they are usually repeats but may differ in a detail not shown here. Equal entries are not always repeated. Records with an inconclusive call do not appear. Active and inactive are the calls of the source. Unless noted, calls come from the whole dose curve; as a rule, active = well fitted curve in the direction sought with a large enough effect; inconclusive = small, poorly fitted or top-dose-only effect, or another doubt; inactive = no such curve, though single readings can be large; an effect the other way counts as inactive or inconclusive.

Tests used:
[1] = target: Glucocorticoid receptor (Homo sapiens) (UniProt P04150); test: qHTS assay for small molecule agonists of glucocorticoid receptor signaling (AID 588532; active = well fitted curve in the direction sought with a large enough effect in the signal ratio, with a control signal flat; the % refers to the signal ratio;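 note: 100% = dexamethasone at 0.1 µM and 0% = DMSO only wells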); conditions: HeLa MMTV-bla, beta-lactamase ratio, agonist, 18 h; stronger effect = higher value; percent of dexamethasone control, DMSO zero
Outline: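 MMTV-bla HeLa beta-lactamase reporter cells in 1% charcoal/dextran FBS medium, compounds up to 92 uM for 18 h at 37 C, CCF4 readout; normalized to 0.1 uM dexamethasone (100%), EC50 and efficacy from Hill fits.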

[2] = qHTS assay for small molecule antagonists of peroxisome proliferator-activated receptor delta signaling (AID 588535); conditions: HEK293T PPARd-UAS-bla, beta-lactamase FRET ratio, 18 h; 460 nm channel;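 note: cells co-treated with a PPAR-delta agonist as stimulator during compound exposure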
Outline: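 Cells were seeded at 4000 per well in assay medium containing 2% charcoal/dextran FBS and held 5 hrs at 37 C. Compounds were then added for 18 hrs. CCF4 substrate was applied for 2 hrs at room temperature before fluorescence reading.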

[3] = target: Peroxisome proliferator-activated receptor gamma (Homo sapiens) (UniProt P37231); test: qHTS assay for small molecule agonists of peroxisome proliferator-activated receptor gamma signaling (AID 588536; active = well fitted curve in the direction sought with a large enough effect in the signal ratio, with a control signal flat, not every such curve was filed as active; the % refers to the signal ratio;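 note: 0% = DMSO basal wells and 100% = rosiglitazone at 2 µM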); conditions: HEK293 PPARg-UAS-bla, beta-lactamase ratio, 16 h, percent of rosiglitazone response, DMSO as zero; series mostly up to 76.7 µM
Outline: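 Ratiometric blue/green fluorescence (405 nm excitation; 460 and 530 nm emission) from CCF4-loaded HEK293 reporter cells serves as signal. Exposure to test compounds lasts 16 h at 37 C in medium containing 1% charcoal/dextran-treated serum.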

[4] = target: Peroxisome proliferator-activated receptor gamma (Homo sapiens) (UniProt P37231); test: qHTS assay for small molecule antagonists of peroxisome proliferator-activated receptor gamma signaling (AID 588537; active = well fitted inhibition curve with a large enough effect in the signal ratio, with a control signal flat, not every such curve was filed as active; the % refers to the signal ratio;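 note: reporter cells co-stimulated with 50 nM rosiglitazone agonist during compound treatment; % of control where 0% means no effect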); conditions: HEK293 PPARg-UAS-bla, beta-lactamase ratio, antagonist mode; series mostly up to 76.8 µM
Outline: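 Step one: plate 3000 HEK293 UAS-bla cells per well in medium with 1% stripped serum and hold 6-6.5 h at 37 C. Step two: add compound and 50 nM agonist for 16 h. Step three: CCF4 loading, fluorescence read.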

[5] = qHTS assay for small molecule agonists of retinoid X receptor alpha signaling (AID 588544; calls by dose curve; note: potency is the fitted concentration of half-maximal effect;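 for activation: 0% = DMSO basal wells and 100% = reference agonist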); conditions: HEK293T RXRa-UAS-bla, beta-lactamase reporter, 18 h; 530 nm emission
[6] = target: Retinoic acid receptor RXR-alpha (Homo sapiens) (UniProt P19793); test: as above; conditions: HEK293T RXRa-UAS-bla, beta-lactamase reporter, 18 h; series mostly up to 76.7 µM
[7] = target: Thyroid hormone receptor beta (Homo sapiens) (UniProt P10828); test: qHTS assay for small molecule agonists of thyroid hormone receptor beta signaling (AID 588545; calls by dose curve;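 note: 0% = DMSO only and 100% = 10 nM T3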); conditions: TR-UAS-bla GripTite HEK 293, beta-lactamase ratio, agonist mode, 18 h; series mostly up to 76.7 µM
Outline: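 Stimulation of a TR-driven beta-lactamase reporter was quantified in GripTite HEK 293 cells. Compound series ran for 18 hrs; curves were normalized to T3 and DMSO controls and fitted to yield EC50.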

[8] = qHTS assay for small molecule antagonists of retinoid X receptor alpha signaling (AID 588546; active = well fitted inhibition curve with a large enough effect in the signal ratio, with a control signal flat, not every such curve was filed as active; the % refers to the signal ratio; note: potency is the fitted concentration of half-maximal effect;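 for max response: cells stimulated with 9-cis-retinoic acid as agonist; % is set by controls: 0 for no effect and ±100 for the full control effect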); conditions: HEK293T RXRa-UAS-bla, beta-lactamase ratio, antagonist mode; measured here: W530 green channel, cytotoxicity proxy
Outline: (§1)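 Beta-lactamase reporter inhibition, read as CCF4 fluorescence ratio (ex 405, em 460/530 nm) after 2 h at RT. HEK293T UAS-bla cells, 2500/well, were stimulated with 9-cis-RA at 500 or 100 nM final alongside test compound for 18 h at 37 C.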

[9] = target: Retinoic acid receptor RXR-alpha (Homo sapiens) (UniProt P19793); test: as above; conditions: HEK293T RXRa-UAS-bla, beta-lactamase ratio, antagonist mode
Outline: as §1

[10] = target: Thyroid hormone receptor beta (Homo sapiens) (UniProt P10828); test: qHTS assay for small molecule antagonists of thyroid hormone receptor beta signaling (AID 588547; active = well fitted inhibition curve with a large enough effect in the signal ratio, with a control signal flat, not every such curve was filed as active; the % refers to the signal ratio; note: potency is the fitted concentration of half-maximal effect;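 for activity change % (negative = inhibition): cells stimulated with 0.4 nM T3 agonist during compound exposure; % is set by controls: 0 for no effect and ±100 for the full control effect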); conditions: TR-UAS-bla HEK293, beta-lactamase ratio, antagonist mode, 18 h
Outline: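 TR-UAS-bla GripTite HEK293 cells in 2% charcoal/dextran FBS medium; compounds 0.59 nM to 92 uM with T3 at 0.4nM final, 18 h at 37 C. Beta-lactamase read by CCF4 fluorescence (460/530 nm); Hill fits gave IC50 and efficacy.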

[11] = qHTS assay for small molecule activators of the p53 signaling pathway (AID 651743; active = well fitted activation curve with a large enough effect in the signal ratio, not every such curve was filed as active; the % refers to the signal ratio; note: % of control where 0% means no effect); conditions: HCT-116 p53RE-bla, beta-lactamase FRET ratio, 16 h; activation: stronger effect = higher value
Outline: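 HCT-116 p53RE-bla, 4,000 cells/well; 5 h settle; cpd/DMSO 16 h, 37 C; LiveBLAzer B/G 2 h RT; fluorescence intensity.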

[12] = qHTS assay for small molecule activators of the nuclear factor-kappa B (NF-kB) signaling pathway (AID 651749; active = well fitted activation curve with a large enough effect in the signal ratio; the % refers to the signal ratio; note: % of control where 0% means no effect); conditions: NF-kB-bla ME-180 cells, beta-lactamase FRET ratio, 16 h; activation: stronger effect = higher value
Outline: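 Incubation lasted 16 hr at 37C in 5% CO2 after 23 nL compound addition to ME-180 NF-kB-bla cells. Activation appears as beta-lactamase-mediated FRET loss.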

[13] = qHTS assay for environmental chemicals that activate the Aryl hydrocarbon Receptor (AhR) signaling pathway (AID 651777); conditions: 1A2-DRE human hepatoma cells, luciferase, 24 h; activation: stronger effect = higher value; note: % of control where 0% means no effect; nearly all actives have a fitted effect of over 15% in size
Outline: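 AhR activation is scored as a rise in luciferase from a stable DRE–CYP1A2 promoter construct in human hepatoma cells. Treatment lasts 24 hr at 37 C; detection uses One-Glo after 30 min at room temperature.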

[14] = target: Peroxisome proliferator-activated receptor alpha (Homo sapiens) (UniProt Q07869); test: qHTS assay for small molecule agonists of the peroxisome proliferator-activated receptor alpha (PPARalpha) signaling pathway (AID 651778); conditions: PathHunter PPARalpha complementation, chemiluminescence, 6 h; max response: stronger effect = higher value; note: % of control where 0% means no effect
Outline: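 Enzyme-fragment complementation assay in which ligand-bound PPARalpha translocates and forms an active enzyme that generates chemiluminescence. Cells were plated overnight, exposed to compound for 6 hr at 37 C, and then given detection reagent for 60 min at room temperature.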

[15] = qHTS assay for small molecule agonists of the antioxidant response element (ARE) signaling pathway measured by Nrf2-dependant transcriptional activity (AID 720636; active = well fitted curve in the direction sought with a large enough effect in the repeat runs; an effect the other way counts as inactive or inconclusive;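 note: HepG2 cells with an ARE-driven luciferase reporter; % of control where 0% means no effect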); conditions: ARE-luc HepG2, Nrf2 luciferase reporter, 16 h; series mostly up to 92.4 µM
Outline: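 First, ARE-luc HepG2 cells attached for 6 hr at 37 C in 1% dialyzed FBS medium. Next, compound or DMSO was added and incubated 16 hr. Finally, ONE-Glo reagent was added and luminescence measured after 30 min.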

[16] = qHTS assay for small molecule agonists of the antioxidant response element (ARE) signaling pathway measured by Nrf2-dependant transcriptional activity - cell viability counter screen (AID 720653; active = well fitted curve in the direction sought with a large enough effect in the repeat runs; an effect the other way counts as inactive or inconclusive; note: % is set by controls: 0 for no effect and ±100 for the full control effect); conditions: ARE-bla HepG2 viability, CellTiter-Glo ATP luminescence, 16 h; max response: stronger effect = lower value
Outline: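 ARE-bla HepG2 cells treated with compounds for 16 h at 37C; this counter screen measures viability as intracellular ATP by CellTiter-Glo luminescence after 30 min at room temperature.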

[17] = qHTS assay for cell viability of HEK293 cells (AID 743288); conditions: ATP luminescence (CellTiter-Glo), 18 h; max response: stronger effect = lower value; note: % is set by controls: 0 for no effect and ±100 for the full control effect; nearly all actives have a fitted effect of over 50% in size
Outline: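 Total intracellular ATP, measured with a luciferase-coupled reagent, indicates the number of viable HEK293 cells. Exposure to test chemicals lasts 18 h at 37 C in 1,536-well format at 2,000 cells/well.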

[18] = qHTS assay for cell viability of the p53RE-bla HCT-116 cell line (AID 743292); conditions: p53RE-bla HCT-116 viability, ATP luminescence, 16 h; series mostly up to 95 µM; note: % is set by controls: 0 for no effect and ±100 for the full control effect; nearly all actives have a fitted effect of over 55% in size
Outline: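 Quantitative high-throughput format: compounds in DMSO were pinned onto p53RE-bla HCT-116 cells (4,000/well) and incubated 16 h at 37 C. Total intracellular ATP, read by CellTiter-Glo luminescence, reflects viable cell number.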

[19] = target: Nuclear receptor subfamily 1 group I member 2 (Rattus norvegicus) (UniProt Q9R1A7); test: qHTS assay for small molecule activators of the rat pregnane X receptor (rPXR) signaling pathway (AID 651751; call rule not given here; note: 0% is about no effect); conditions: rPXR reporter cells, luciferase (One-Glo), 24 h
[20] = qHTS assay for small molecule activators of the human pregnane X receptor (PXR) signaling pathway (AID 720659; call rule not given here; note: 0% is about no effect); conditions: DPX-2 HepG2 CYP3A4-luciferase, 24 h; series mostly up to 92.3 µM

Retinoic acid receptor RXR-alpha (Homo sapiens), sequence (P19793 whole entry, looked up): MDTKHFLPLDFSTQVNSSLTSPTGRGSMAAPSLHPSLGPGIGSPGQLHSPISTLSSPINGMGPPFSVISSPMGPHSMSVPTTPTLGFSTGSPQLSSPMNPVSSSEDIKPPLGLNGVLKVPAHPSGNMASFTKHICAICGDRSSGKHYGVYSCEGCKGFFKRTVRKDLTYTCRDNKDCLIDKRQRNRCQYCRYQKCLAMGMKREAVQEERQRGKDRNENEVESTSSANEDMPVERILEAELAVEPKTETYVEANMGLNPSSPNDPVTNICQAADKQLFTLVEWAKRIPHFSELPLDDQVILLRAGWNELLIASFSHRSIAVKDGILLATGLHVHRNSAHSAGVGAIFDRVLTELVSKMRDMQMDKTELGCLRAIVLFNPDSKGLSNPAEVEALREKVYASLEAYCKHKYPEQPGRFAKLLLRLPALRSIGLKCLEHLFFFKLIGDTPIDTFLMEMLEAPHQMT
Peroxisome proliferator-activated receptor alpha (Homo sapiens), sequence (Q07869 whole entry, looked up, the tested form may be a part): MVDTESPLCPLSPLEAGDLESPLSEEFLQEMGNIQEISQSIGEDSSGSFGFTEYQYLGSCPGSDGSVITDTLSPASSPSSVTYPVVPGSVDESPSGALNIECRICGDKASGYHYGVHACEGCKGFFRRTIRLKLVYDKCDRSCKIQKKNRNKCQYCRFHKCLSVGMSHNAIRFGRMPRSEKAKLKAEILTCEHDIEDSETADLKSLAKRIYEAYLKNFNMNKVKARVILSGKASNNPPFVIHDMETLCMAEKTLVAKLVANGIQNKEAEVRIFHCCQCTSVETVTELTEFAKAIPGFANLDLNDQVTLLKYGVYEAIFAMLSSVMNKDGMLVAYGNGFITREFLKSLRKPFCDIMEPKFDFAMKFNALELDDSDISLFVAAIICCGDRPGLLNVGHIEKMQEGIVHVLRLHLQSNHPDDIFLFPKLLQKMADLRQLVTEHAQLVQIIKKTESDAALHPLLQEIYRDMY
Peroxisome proliferator-activated receptor gamma (Homo sapiens), sequence (P37231 whole entry, looked up): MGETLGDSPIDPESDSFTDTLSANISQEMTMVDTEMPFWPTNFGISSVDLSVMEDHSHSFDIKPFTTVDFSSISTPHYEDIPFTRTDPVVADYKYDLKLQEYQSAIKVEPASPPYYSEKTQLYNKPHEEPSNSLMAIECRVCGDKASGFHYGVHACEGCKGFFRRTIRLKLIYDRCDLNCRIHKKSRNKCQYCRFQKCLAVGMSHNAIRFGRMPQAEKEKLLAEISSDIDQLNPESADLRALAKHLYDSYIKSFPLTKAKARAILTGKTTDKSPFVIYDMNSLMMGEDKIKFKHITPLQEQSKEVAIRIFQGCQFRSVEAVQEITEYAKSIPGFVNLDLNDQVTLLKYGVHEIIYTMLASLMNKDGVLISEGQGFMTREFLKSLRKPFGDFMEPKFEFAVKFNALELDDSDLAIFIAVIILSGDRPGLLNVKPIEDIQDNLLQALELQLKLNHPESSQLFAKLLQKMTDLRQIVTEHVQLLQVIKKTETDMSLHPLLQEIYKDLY
Nuclear receptor subfamily 1 group I member 2 (Rattus norvegicus), sequence (Q9R1A7 whole entry, looked up): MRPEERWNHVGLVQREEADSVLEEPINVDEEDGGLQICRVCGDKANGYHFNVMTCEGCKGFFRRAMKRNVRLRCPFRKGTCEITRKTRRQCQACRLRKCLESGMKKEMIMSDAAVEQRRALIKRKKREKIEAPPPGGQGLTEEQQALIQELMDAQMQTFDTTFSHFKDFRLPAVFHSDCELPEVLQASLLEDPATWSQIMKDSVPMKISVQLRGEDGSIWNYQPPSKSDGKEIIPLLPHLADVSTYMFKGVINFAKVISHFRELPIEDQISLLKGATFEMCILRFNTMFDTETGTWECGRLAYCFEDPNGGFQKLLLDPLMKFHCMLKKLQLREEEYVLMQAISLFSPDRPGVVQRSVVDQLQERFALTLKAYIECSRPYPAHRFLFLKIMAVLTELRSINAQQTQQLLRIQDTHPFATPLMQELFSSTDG
Glucocorticoid receptor (Homo sapiens), sequence (P04150 whole entry, looked up): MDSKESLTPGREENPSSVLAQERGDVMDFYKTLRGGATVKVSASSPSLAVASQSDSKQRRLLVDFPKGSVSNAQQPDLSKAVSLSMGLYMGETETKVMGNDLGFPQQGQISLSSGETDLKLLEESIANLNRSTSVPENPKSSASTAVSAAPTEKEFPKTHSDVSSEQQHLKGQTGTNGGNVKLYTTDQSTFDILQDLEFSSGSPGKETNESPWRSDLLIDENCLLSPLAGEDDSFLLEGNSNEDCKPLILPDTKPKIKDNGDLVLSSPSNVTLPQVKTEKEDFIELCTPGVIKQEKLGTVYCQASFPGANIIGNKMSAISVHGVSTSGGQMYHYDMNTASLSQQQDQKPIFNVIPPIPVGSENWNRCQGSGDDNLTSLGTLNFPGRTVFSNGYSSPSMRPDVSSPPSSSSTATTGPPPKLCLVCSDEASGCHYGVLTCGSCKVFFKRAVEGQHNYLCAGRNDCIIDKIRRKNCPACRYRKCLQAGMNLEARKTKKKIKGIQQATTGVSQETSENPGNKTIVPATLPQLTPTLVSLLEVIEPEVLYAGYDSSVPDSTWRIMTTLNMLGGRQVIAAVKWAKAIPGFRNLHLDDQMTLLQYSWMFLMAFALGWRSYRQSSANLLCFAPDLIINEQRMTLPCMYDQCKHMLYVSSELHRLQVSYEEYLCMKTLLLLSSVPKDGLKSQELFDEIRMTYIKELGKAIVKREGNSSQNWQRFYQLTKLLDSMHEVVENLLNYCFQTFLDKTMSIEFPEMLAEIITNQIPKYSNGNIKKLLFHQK
Thyroid hormone receptor beta (Homo sapiens), sequence (P10828 whole entry, looked up): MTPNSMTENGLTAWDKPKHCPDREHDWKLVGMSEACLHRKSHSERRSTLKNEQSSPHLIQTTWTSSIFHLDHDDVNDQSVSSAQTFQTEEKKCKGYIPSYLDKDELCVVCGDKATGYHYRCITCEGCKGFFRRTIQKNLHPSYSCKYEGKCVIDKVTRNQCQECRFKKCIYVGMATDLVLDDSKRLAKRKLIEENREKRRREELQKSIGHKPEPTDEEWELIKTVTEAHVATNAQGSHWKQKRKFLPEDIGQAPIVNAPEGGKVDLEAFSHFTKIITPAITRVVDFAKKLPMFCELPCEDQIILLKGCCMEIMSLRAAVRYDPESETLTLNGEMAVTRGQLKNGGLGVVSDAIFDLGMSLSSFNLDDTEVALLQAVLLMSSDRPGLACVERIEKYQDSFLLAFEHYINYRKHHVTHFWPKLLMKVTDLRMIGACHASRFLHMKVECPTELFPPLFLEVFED

CCCCOC(=O)[C@@H](C)Oc1ccc(Oc2ccc(C(F)(F)F)cn2)cc1
inactive: activation [1] -9.59% | outcome [3] | Potency [4] | Potency [6] | Potency [7] | max response [9] 9.28% and -16% | activity change % (negative = inhibition) [10] 6.28% and 7.31% | activation [11] -5.64% and -5.4% | activation [12] -0.296% and -2.63% | activation [13] -0.836% and 0.498% | max response [14] -0.0053% and -0.638% | Potency [15] | max response [16] -10.9% and -13.9% | max response [17] -10% and -13.5% | Potency [18] | max response [19] -5.37% and -2.58%
-3.89% and -1%: max response [5]
35.2% and 48.6%: max response [2]
-5.61% and -1.04%: max response [8]

C[Si]1(C)O[Si](C)(C)O[Si](C)(C)O[Si](C)(C)O1
8.31%: max response [2]
inactive: Potency [4] | Potency [7] | max response [9] 6.05% | activity change % (negative = inhibition) [10] 11% | activation [11] -2.06% | activation [12] 0.122% | activation [13] -0.142% | max response [14] -0.153% | Potency [15] | max response [16] 2.58% | max response [17] 0.965% | Potency [18] | max response [19] 3.43% | outcome [20]
1.41%: max response [8]

O=C(O)CN(CCO)CCN(CC(=O)O)CC(=O)O
-2.45%: max response [8]
-15.4%: max response [5]
6.54%: max response [2]
inactive: activation [1] -10.4% | outcome [3] | Potency [4] | Potency [6] | Potency [7] | max response [9] -2.39% | activity change % (negative = inhibition) [10] -8.14% | activation [11] -0.291% | activation [12] -1.52% | activation [13] -0.73% | max response [16] -1.05% | max response [17] -11.1% | max response [19] 1.3% | outcome [20]

O=c1n(CCO)c(=O)n(CCO)c(=O)n1CCO
-13.7%: max response [5]
-6.53%: max response [8]
3.67%: max response [2]
inactive: outcome [3] | Potency [6] | Potency [7] | max response [9] 2.33% | activation [11] 3.11% | activation [12] 4.3% | activation [13] 0.674% | max response [14] 0.0492% | max response [16] -11.6% | max response [17] -6.36% | Potency [18] | max response [19] -0.84%

CC(C)=CCC[C@@H](C)[C@H]1CC[C@@]2(C)C3=C(CC[C@]12C)[C@@]1(C)CC[C@H](O)C(C)(C)[C@@H]1CC3
37.7%: max response [2]
inactive: activation [1] 8.87% | outcome [3] | Potency [6] | Potency [7] | max response [9] 8.2% | activity change % (negative = inhibition) [10] -4.34% | activation [11] 2.67% | activation [12] 1.26% | activation [13] 1.89% | Potency [15] | max response [16] 3.07% | max response [17] -4.2% | Potency [18] | max response [19] 0.187% | outcome [20]
0.0546%: max response [8]
-27.3%: max response [5]

CC1(C)CC(OC(=O)CCCCCCCCC(=O)OC2CC(C)(C)NC(C)(C)C2)CC(C)(C)N1
inactive: activation [1] -2.43% | outcome [3] | Potency [6] | Potency [7] | max response [9] -19.6% | activation [11] -2.75% | activation [12] 2.54% | activation [13] 0.228% | max response [14] -4.12% | Potency [15] | max response [16] -3.17% | max response [17] -10.1% | Potency [18] | max response [19] -0.828% | outcome [20]
-2.95%: max response [5]
5.99%: max response [8]
5.94%: max response [2]

CCCCCCCC(=O)Oc1c(Br)cc(C#N)cc1Br
-5.85%: max response [8]
inactive: outcome [3] | Potency [4] | Potency [6] | Potency [7] | activity change % (negative = inhibition) [10] -2.51% | activation [11] 6.26% | activation [12] -2.23% | Potency [15] | max response [16] 0.905% | max response [17] -6.14% | Potency [18] | max response [19] -8.28% | outcome [20]
-14.9%: max response [5]

COc1nc(C)nc(NC(=O)NS(=O)(=O)c2ccccc2OCCCl)n1
inactive: activation [1] -18.5% | outcome [3] | Potency [7] | max response [9] 20.3% | activity change % (negative = inhibition) [10] 1.88% | activation [11] -4.39% | activation [12] 0.852% | activation [13] 2.11% | max response [14] 1.06% | Potency [15] | max response [16] 14.8% | max response [17] 6.67% | max response [19] 5.75% | outcome [20]
-8.8%: max response [2]
11.2%: max response [8]

O=c1[nH]sc2ccccc12
-44.3%: max response [8]
inactive: activation [1] -3.87% | Potency [4] | Potency [7] | activation [11] -3.28% | activation [12] -1.58% | activation [13] 2.41% | max response [14] -8.62% | max response [16] -17.7% | Potency [18] | outcome [20]
active: Potency [9] 20 µM | Potency [10] 15.8 µM

CC(C)(C)c1cc(C(C)(C)C)c(O)c(C(C)(C)C)c1
12%: max response [2]
active: Potency [6] 0.794 µM
-17.5%: max response [5]
inactive: activation [1] 22.2% | Potency [4] | Potency [7] | activity change % (negative = inhibition) [10] -16.9% | activation [11] 3.15% | activation [13] -0.208% | max response [14] 7.66% | Potency [15] | max response [16] 8.43% | max response [17] -4.45% | Potency [18] | max response [19] -4.2% | outcome [20]
